# Measurements taken from PubChem BioAssay (NCI).
# Compounds without any hit were thinned out: in the full panel of roughly 83,000, 20% have a hit.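 Negative percent growth values reflect cell death: -40 means 40% of the cells present at the start died, and -100 means all died.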 A number with no mark means an inactive call. Active and inactive are the calls of the source. How the source made its calls: active means growth percent below 10; inactive means the rest.
# Assays:
# Experiment in all cases: NCI-60 one-dose screen, 48 h (100 = growth as untreated, 0 = no growth, -100 = all killed)
# Settings in all cases: 10 µM unless noted
# NCI-H23 lung = system: NCI-H23 lung
# NCI-H226 lung = system: NCI-H226 lung
# NCI-H322M lung = system: NCI-H322M lung
# HOP-62 NSCLC = system: HOP-62 NSCLC
# NCI-H460 lung = system: NCI-H460 lung
# HOP-92 NSCLC = system: HOP-92 NSCLC
# NCI-H522 lung = system: NCI-H522 lung
# A549/ATCC NSCLC = system: A549/ATCC NSCLC
# 786-0 renal = system: 786-0 renal
# COLO 205 colon = system: COLO 205 colon
# DU-145 prostate = system: DU-145 prostate
# K-562 leukemia = system: K-562 leukemia
# MALME-3M melanoma = system: MALME-3M melanoma
# MDA-MB-231 breast = system: MDA-MB-231 breast
# RXF 393 renal = system: RXF 393 renal
# SF-268 CNS = system: SF-268 CNS
# SF-295 CNS = system: SF-295 CNS
# SF-539 CNS = system: SF-539 CNS
# UACC-257 melanoma = system: UACC-257 melanoma
# M14 melanoma = system: M14 melanoma
Structure (SMILES),growth (NCI-H23 lung),growth (NCI-H226 lung),growth (NCI-H322M lung),growth (HOP-62 NSCLC),growth (NCI-H460 lung),growth (HOP-92 NSCLC),growth (NCI-H522 lung),growth (A549/ATCC NSCLC),growth (786-0 renal),growth (COLO 205 colon),growth (DU-145 prostate),growth (K-562 leukemia),growth (MALME-3M melanoma),growth (MDA-MB-231 breast),growth (RXF 393 renal),growth (SF-268 CNS),growth (SF-295 CNS),growth (SF-539 CNS),growth (UACC-257 melanoma),growth (M14 melanoma)
COc1cc(N2C(=O)[C@H](O)C2c2ccc(SC)cc2)cc(OC)c1OC (stereo not given in full),23%,68.6%,37.1%,21.6%,5.6% (active),26.1%,-19.8% (active),17%,11.3%,-53.3% (active),3.72% (active),5.68% (active),71.7%,30.3%,15.3%,28.1%,10.1%,16.3%,42.1%,6.4% (active)
COC(=O)/C(CCC=C(C)C)=C1\[C@@H](OC(C)=O)C[C@@]2(C)[C@H]1C[C@@H](O)[C@H]1[C@@]3(C)CC[C@H](NCCN)[C@@H](C)[C@@H]3CC[C@@]12C,88.7%,83.5%,83.5%,93%,99.6%,53.1%,86.9%,88.9%,73.5%,80.3%,65.4%,-7.67% (active),89.4%,93%,57.8%,76.6%,98.2%,90.2%,99.7%,87%
COc1cc(/C=C/C(=O)c2cccc(Nc3nc(Nc4ccccc4)nc(Nc4ccccc4)n3)c2)cc(OC)c1OC,40.7%,68.6%,87.2%,74.6%,59.9%,-48.2% (active),87.8%,59.5%,65.1%,61.2%,60.9%,24.1%,69%,56%,-32.4% (active),73.4%,72.9%,78.7%,106%,78.5%
OCc1cccc(-c2ccc3ncc(-c4nc(NC5CC5)ncc4F)n3c2)c1,-16.3% (active),2.19% (active),-6.44% (active),2.21% (active),-4.33% (active),-13.9% (active),-13.9% (active),-8.48% (active),6.46% (active),-39.7% (active),2.04% (active),4.91% (active),-69% (active),-15.6% (active),-44.3% (active),-24.5% (active),4.24% (active),-61.2% (active),-29.9% (active),-39.4% (active)
Clc1ccc(CNc2c3ccccc3nc3ccccc23)cc1,53%,75.5%,54.1%,53%,16.4%,25.5%,66.5%,39.3%,35.3%,8.58% (active),54.8%,4.34% (active),39.6%,54.8%,29.7%,67.9%,59.6%,30.3%,76.1%,53.3%
O=C1Nc2ccc(Br)cc2/C1=N/c1n[nH]c(=S)s1,93.3%,99.4%,107%,89%,106%,94.8%,93.4%,98%,97.8%,114%,106%,90.8%,107%,105%,109%,91.5%,101%,99.7%,99.6%,99.8%
O=C(c1ccc(-c2ccccc2)cc1)c1ccc([N+](=O)[O-])cc1,103%,98.5%,115%,111%,109%,90.6%,89.5%,114%,99.9%,111%,121%,69.8%,163%,90.8%,109%,102%,83.6%,107%,121%,94.5%
COc1ccc(-c2ccc3cnc4sc(-c5ccc(OC)cc5)nc4c3n2)cc1,91%,85.7%,86.7%,97.8%,102%,100%,87.4%,93.1%,106%,104%,107%,96.6%,111%,89.6%,107%,95.4%,100%,91.5%,106%,115%
CC(=O)Cc1nsc(NC(=O)c2cc(-c3cc(Cl)cc(Cl)c3)oc2C)n1,101%,96.3%,100%,95.9%,103%,105%,86.6%,94.3%,98%,107%,108%,100%,111%,104%,105%,88.1%,99.4%,98.5%,89%,105%
CS(=O)(=O)Nc1cc(-c2ccc3ncnc(Nc4ccc5c(cnn5Cc5ccccn5)c4)c3c2)cnc1Cl,76.7%,81.3%,86.2%,68.8%,85.8%,2.29% (active),67.9%,89.2%,84.3%,93.1%,90%,92.1%,39.5%,71.5%,72.8%,51.5%,91.5%,69.9%,88.1%,75.5%
CCC(=C(c1ccc(OCCN2CCCC2)cc1)c1ccc(OCCN2CCCC2)cc1)c1ccc(Cl)cc1,77.1%,105%,20%,60.2%,-86.9% (active),38.7%,23.5%,-28% (active),-94.2% (active),-64.8% (active),26.4%,-21.2% (active),-82.1% (active),-70.9% (active),13.7%,49.8%,-61.9% (active),-88.4% (active),-58% (active),-75% (active)
CN1CCN(c2ccc(NC(=O)c3nc4ccc5[nH]ncc5c4c4c3CCCC4)cc2C(F)(F)F)CC1,90.2%,80%,86.3%,72.2%,-55.4% (active),49.2%,76.7%,60.2%,34.3%,59.3%,-27.9% (active),7.04% (active),33.1%,45.8%,72.3%,78%,97.9%,89.6%,98.7%,79.5%
O=C1/C(=C/c2ccccc2Br)COc2ccc(O)c(O)c21,46.5%,86.3%,33.3%,-5.9% (active),14.3%,36.9%,-45.2% (active),35.1%,-41.6% (active),82.2%,13%,9.73% (active),-8.51% (active),0.858% (active),10.1%,10.9%,62.9%,-25.7% (active),19.7%,31.5%
Nc1ncnc2c1N=C(c1ccc(Cl)cc1)CC(c1ccc3c(c1)OCO3)N2 (stereo not given),100%,90.8%,112%,88.1%,103%,59.8%,89.7%,98.4%,91.6%,98.6%,109%,71.3%,116%,88.6%,80.9%,91.1%,128%,88.3%,110%,118%
CCNc1nc(-c2ccc(Cl)c(OC)c2)c(-c2ccnc(NCCCNS(=O)(=O)c3ccc(Cl)cc3)n2)s1,83.7%,72.2%,101%,61.7%,63.7%,20.9%,28.9%,44.9%,54.3%,11.7%,74.3%,32.3%,7.63% (active),50.9%,70.2%,60.4%,70.3%,86.6%,29.2%,23%
Cc1cc(=O)[nH]c2c(C#N)cnn12,102%,96.4%,101%,105%,104%,109%,89.1%,97.5%,105%,114%,104%,103%,98.9%,104%,110%,99.9%,101%,101%,96.7%,105%
